# Screens as filed in PubChem.
# In the library only some 4.5% were active in any assay of this set; here they are far more common.
# Mdm2 MdmX PPI: human Mdm2/MdmX binding inhibition | inhibition, % at 8 µM | hit rate 3% among 330,000 | AID 485346 | SaOS-2 split-luciferase Mdm2/MdmX complementation, luminescence;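 active = inhibition of at least 50% at 8 µM in the primary screen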
# Gli-Sufu antag: Gli-Sufu pathway antagonism; Sufu-KO-LIGHT fibroblasts, Gli luciferase reporter luminescence; inhibition, % at 5 µM; AID 588413; hit rate 0.74% among 340,000;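 active = inhibition above about 55%, limit read from the data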;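 note: 0% = DMSO-treated cells and 100% = wells with medium but no cells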
# Jurkat NFkB inh: lowers PMA/ionomycin-induced NF-kB signal in Jurkat cells; inhibition, % at 4 µM; PMA/ionomycin-induced NF-kB luciferase reporter, luminescence; hit rate 0.53% among 330,000; in the data active = inhibition above about 50%
# CSC inhib: cancer stem cell inhibition; AID 2717; inhibition, % at 7.5 µM; cancer stem cell-like cells viability, luminescence; hit rate 1.1% among 300,000; in the data active = inhibition above about 75%; tested in HMLE shEcad cells
# Beta cell apopt: blocks beta cell apoptosis | hit rate 0.8% among 300,000 | protection from apoptosis, % (no concentration beside the values) | INS-1E cytokine-induced death, ATP luminescence, 48 h; percent of positive-control rescue, neutral wells zero;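 active = Every replicate reaches about 75%, or at least half do and their mean reaches it too, limit read from the data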;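 note: 0% = cytokine-treated negative control wells and 100% = positive control rescue; higher means more ATP so stronger rescue from cytokine killing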
# 697 NFkB inh: inhibitors of the PMA/ionomycin-induced NF-kB reporter in 697 B cells; hit rate 0.33% among 330,000; inhibition, % at 4 µM; AID 435022; 697 B-cell NF-kB luciferase reporter, 16 h; in the data active = inhibition above about 35%
# Jurkat NFkB conf: lowers PMA/ionomycin-induced NF-kB signal in Jurkat cells | AID 435020 | hit rate 27% among 2,700 | inhibition, % at 4 µM | shares compounds with Jurkat NFkB inh | Jurkat NF-kB luciferase, 16 h;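 active = inhibition reaching about 45% at 4 µM in either replicate, limit read from the data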;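 note: plate controls were PMA/ionomycin stimulated DMSO wells for no effect and unstimulated DMSO wells for full effect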
# Active calls of the source: *; / = no result shown.
SMILES,Mdm2 MdmX PPI,Gli-Sufu antag,Jurkat NFkB inh,CSC inhib,Beta cell apopt,697 NFkB inh,Jurkat NFkB conf
N=c1n(CCO)c2ccccc2n1Cc1ccc(Cl)cc1,29,13,1,0,3,-3,/
COc1ccc(C=O)cc1COc1ccc2c(c1)OCO2,19,-5,59*,/,/,9,12
COc1ccc(CCNC(=O)COC(=O)c2cc(S(=O)(=O)N3CCOCC3)ccc2C)cc1OC,13,1,2,/,-15,-16,/
O=C(COC(=O)c1cc([N+](=O)[O-])ccc1N1CCOCC1)Nc1cccc(F)c1,30,9,5,4,2,-16,/
CNc1ccc(C(=O)OCC(=O)Nc2ccnn2C(C)C)cc1[N+](=O)[O-],-1,5,2,/,-6,16,/
O=C(CN1CCCCCC1)Nc1ccc(Cl)cn1,8,10,-15,25,-3,-12,/
Cc1cc(C(=O)Nc2ccc3ccccc3c2)c(C)o1,-189,-68,-176,33,13,-166,-12
COc1cc(OC)cc(C(=O)N/N=C/c2ccc(OC)c(COc3ccc(F)cc3)c2)c1,30,26,52*,-5,10,-41,24
O=C(Cc1ccc(NC(=O)C2CCN(C(=O)CCc3ccccc3)CC2)cc1)Nc1ccc(C(=O)N2CCOCC2)cc1,/,15,/,/,/,/,/
CS(=O)(=O)c1ccc(Sc2nc3ccccc3s2)c([N+](=O)[O-])c1,23,9,94*,/,-24,-24,58*
COc1ccc(C2C(C(=O)c3ccco3)=C(O)C(=O)N2CC2CCCO2)cc1OC (centres undefined),-2,23,-5,3,1,-29,/
Cc1cccc(C)c1OCC(O)CN1CCc2ccccc2C1 (centres undefined),-15,8,2,23,-5,9,/
O=C(N/N=C/c1ccc(Cl)cc1)c1cc(-c2cccnc2)nc2ccccc12,39,-18,66*,44,20,-42,15
Cc1cc(/C=c2\sc3nc4ccccc4n3c2=O)c(C)n1-c1ccc(C(=O)O)cc1,/,-18,/,/,/,/,/
COc1ccc(NC(=O)CN2CCCC2)cc1,9,13,-14,5,-3,14,/
CCc1c(C(=O)N2CCCN(C)CC2)csc1C,-4,-11,9,-1,-6,-1,/
CC(=O)Nc1ccc(Nc2ncnc3c2cnn3-c2ccccc2)cc1,0,-44,-44,-7,-5,-15,/
CCOC(=O)c1sc(N(Cc2ccccc2)C(=O)COC(=O)c2ccccc2O)nc1C,-23,-4,0,-2,-2,-33,/
CC(=O)c1ccsc1-c1c(C)cc2oc(=O)cc(-c3ccccc3)c2c1C,3,-3,/,/,/,1,/
C[C@H](CO)N1C[C@H](C)[C@H](CN(C)S(=O)(=O)c2cn(C)cn2)Oc2ccc(NC(=O)Nc3ccc(C(F)(F)F)cc3)cc2CC1=O,2,-11,8,50,-1,-42,/
Cn1c(N)c(C(=O)COC(=O)COc2ccccc2Cl)c(=O)n(C)c1=O,5,-19,-5,/,/,5,/
CCCCn1c(N)c(N(CC(C)C)C(=O)c2cccc(-n3cnnn3)c2)c(=O)[nH]c1=O,18,-10,1,13,/,9,/
COc1ccc(N2CCN(C(=O)CSc3nc4nc(C)cc(C)n4n3)CC2)cc1,-28,-19,4,/,-4,16,/
O=C(NCc1ccco1)C1CC(c2ccc(C(F)(F)F)cc2)=NO1 (centres undefined),13,16,50*,0,2,1,19
CCOc1ccccc1-n1c(CN2CCN(C(=O)c3ccco3)CC2)nc2ccccc2c1=O,34,12,95*,61,4,-29,24
SMILES,Mdm2 MdmX PPI,Gli-Sufu antag,Jurkat NFkB inh,CSC inhib,Beta cell apopt,697 NFkB inh,Jurkat NFkB conf
CCOC(=O)Cc1csc(SC(C)C(=O)NC2CCCCC2C)n1 (centres undefined),6,-6,-10,/,-3,13,/
CCOC(=O)c1ccc2c(c1)nc(-c1ccccn1)n2CC,-79,-18,-166,-10,2,-168,-56
CC1(C)CC(NC(=O)c2cc(Cl)ccc2Cl)CC(C)(C)N1,22,-27,6,-4,-3,9,/
COc1ccc(C(=O)C(O)C(c2ccc(C)cc2)N2CCOCC2)cc1OC (centres undefined),22,8,5,-13,-5,6,/
CCOCCCNC(=O)c1cc2c(=O)n3cccc(C)c3nc2n1C,44,0,58*,50,8,-12,44
COc1ccc(Cl)cc1Nc1cc(C)nc2ccccc12,24,12,54*,10,10,-29,23
COc1ccccc1NC1=CC(=O)CC(c2ccccc2)C1 (centres undefined),29,12,52*,-13,8,-29,12
COc1ccc2[nH]c(=O)c(CN(c3ccccc3)S(=O)(=O)c3ccccc3)cc2c1,24,5,6,1,2,3,/
Cc1ccc(-c2nc3ccccc3n3nnnc23)cc1,/,7,/,/,/,/,/
Cc1cccc(C(=O)Nc2sc3c(c2C#N)CCCCC3)c1,-83,3,-169,42,8,-195,-126
O=C(CNS(=O)(=O)c1ccc(Br)cc1)Nc1ccc2c(c1)OCCO2,13,-7,-3,/,/,11,/
Cc1cc(C)c2c(N)c(C(=O)Nc3ccc(F)cc3)sc2n1,-128,-78,-155,-3,/,-154,-32
O=C(CN1CCCCC1)NC(=O)NC1CCCC1,20,-1,-16,-17,0,-18,/
COc1ccc(NS(=O)(=O)c2cccc(C(=O)NCc3cccnc3)c2)cc1,-5,6,9,-6,1,-12,/
NC(=O)c1ccsc1NC(=O)CSc1nncs1,6,-8,0,/,/,-10,/
CCCOc1ccc(Cc2c(O)nc(SC)[nH]c2=O)cc1,-14,3,-9,-8,-9,-8,/
Cc1cccc(SC2CCN(C(=O)C3CCC(=O)N(C4CC4)C3)CC2)c1 (centres undefined),21,-6,17,-3,2,-13,/
O=C(Nc1ccc2nc3n(c(=O)c2c1)CCCCC3)c1ccccc1[N+](=O)[O-],0,-13,-18,-9,-4,8,/
CC(C)(C)OC(=O)n1cccc1/C=C1\c2ccccc2C(=O)N1c1ccccc1,/,1,/,/,/,/,/
Cc1ccc(-n2c(SCC(=O)O)nc3sc4c(c3c2=O)CCCC4)cc1,8,-15,-9,12,2,11,/
Cc1cc(C)c(CC(=O)c2ccccc2)c(C)c1,/,1,/,/,/,/,/
CC1(C)CC(NC(=O)C2CCN(S(=O)(=O)c3ccccc3C(F)(F)F)CC2)CC(C)(C)N1,-4,9,-22,-2,/,3,/
O=C(NCC1CCCO1)C(=O)N/N=C\c1ccc2c(c1)OCO2 (centres undefined),16,-12,-5,3,-14,3,/
